The full list was thinned out, with hits kept by preference.
Anaer choline gr: choline-fed anaerobic bacterial growth inhibition. Gram-negative bacterium anaerobic choline minimal medium, absorbance growth; hits give low values. calls only. 0.2% of 55,000 active. AID 1963822; call rule not given here
Calls only; n = inactive; + = active, no number; ! = a repeat was not active.

SMILES	Anaer choline gr
Cc1ccc(-c2noc(-c3cc(-c4ccccc4)n[nH]3)n2)cc1	n
CCc1ccc(NC(=O)N(C)CCc2noc(-c3ccc(C)cc3)n2)cc1	n
O=C(C1CCN(c2cnc(N3CCSCC3)nc2)CC1)N1CCOCC1	n
CC[N+](CC)(CC)CCOc1cccc(OCC[N+](CC)(CC)CC)c1OCC[N+](CC)(CC)CC	n
CCOc1ccccc1NC(=O)N(C)CCc1noc(COc2ccc(Cl)cc2)n1	n
Cc1onc(-c2ccccc2Cl)c1C(=O)N[C@@H]1C(=O)N2[C@@H]1SC(C)(C)[C@@H]2C(=O)O	+
CCc1ccc(OCc2nc(CCN(C)C(=O)Nc3ccc(C(=O)OC)cc3)no2)cc1	+
O=C(c1coc(-c2ccccc2)n1)N1CCCN(Cc2noc(-c3ccccc3)n2)CC1	n
COc1ccc(NC(=O)Nc2c(-c3cccnc3)[nH]c3ccccc23)cc1	n
CCCOc1ccc(C2NCCc3c2[nH]c2ccccc32)cc1OC (configuration not stated)	n
CSc1ccc2c(c1)N(CCC1CCCCN1C)c1ccccc1S2 (configuration not stated)	n
COc1ccc(OC(=O)CSc2nc(-c3ccccc3)nc3cc(=O)[nH]n23)cc1	n
COc1ccccc1N1CCN(c2ccc(C(=O)N3CCc4ccccc43)nn2)CC1	n
NC(N)=N/N=C/c1c(Cl)cccc1Cl	+!
Cc1noc(C)c1C1CCCN1C(=O)c1cc(C2CC2)on1 (configuration not stated)	+
Cc1cc(Br)ccc1NC(=O)c1cc2c(C)nn(-c3ccccc3)c2s1	n
CN(C)CCC=C1c2ccccc2Sc2ccc(Cl)cc21	+
CC(=O)Nc1ccc(C)cc1-c1nc2ccccc2n(C(C)C(=O)Nc2ccc(C)cc2C)c1=O (configuration not stated)	n
Cc1ccc(NC(=O)NCc2cc(=O)n3nc(-c4ccccc4)sc3n2)cc1	n
CC(C)(C)c1csc(-c2csc(S(=O)(=O)NCc3ccc(F)c(Cl)c3)c2)n1	n
CN(C)CCCn1cc(C2=C(c3c[nH]c4ccccc34)C(=O)NC2=O)c2ccccc21	+!
CCCn1c(=O)oc2cc(NC(=O)c3c(-c4ccccc4Cl)noc3C)ccc21	n
COC(=O)c1ccc(C(=O)Nc2sc3c(c2-c2nc4ccccc4s2)CCN(C(C)C)C3)cc1	n
Cc1sc2cc(C(=O)N3CCC4(CC3)OCCO4)[nH]c2c1CN1CCCCC1	n
COc1ccc2c(c1)c(C1=C(c3c[nH]c4ccccc34)C(=O)NC1=O)cn2CCCN(C)C	n
SMILES	Anaer choline gr
COc1ccc(NC(=O)Cn2cccc2-c2nnc(C)o2)cc1	n
CN1CCCN(c2ccc(NC(=O)c3ccccc3Cl)c(C(=O)O)c2)CC1	n
O=C(O)CCC/C=C/C[C@@H]1[C@@H](/C=C/[C@@H](O)COc2cccc(C(F)(F)F)c2)[C@H](O)C[C@@H]1O	n
CCCCC/C=C\C/C=C\C/C=C\CCCCCCC(=O)O	n
O=C(NCc1ccc(Cl)cc1)c1ccc(Cl)c(-n2cnc3cccnc32)c1	n
COCCNC(=O)Cc1ccc(-n2c(=O)c3ccccc3n(CC(=O)NCc3ccccc3)c2=O)cc1	n
Cc1nn(C)c(C)c1CCN(C)S(=O)(=O)c1c(C)noc1C	n
CC1CCCN(c2ccc(NC(=O)C3CCC3)c(C(=O)O)c2)C1 (configuration not stated)	n
COc1cccc(N2CC(C(=O)Nc3nnc4n3CCS4)CC2=O)c1 (configuration not stated)	n
COc1ccc(NC(=O)COc2nc(-c3ccc(OC)cc3)nc3sc4c(c23)CCCC4)cc1	n
CC(=O)Nc1ccc(S(=O)(=O)N2CCOc3ccc(C(=O)NCc4ccc(C)cc4)cc3C2)cc1	n
Cc1ccc(-n2nc(N3CCN(C(=O)c4cccnc4)CC3)ccc2=O)cc1	n
CCc1ccc(NCc2cc3ccc(OC)cc3n(CC(=O)Nc3ccc4c(c3)OCO4)c2=O)cc1	+
CCc1nc(OCC(=O)Nc2cc(C)cc(C)c2)c2ccccc2n1	n
Nc1nc(Cl)nc2c1ncn2[C@@H]1O[C@H](CO)[C@@H](O)[C@@H]1F	+!
O=C(Nc1ccc(F)cc1)c1ccc(-n2nc(OCc3cccc(F)c3)ccc2=O)cc1	n
CN1CCN(CCNc2nc(C3CC3)nc3c2CCC3)CC1	n
Cc1cc(C)cc(NC(=O)CC2(CC3=NS(=O)(=O)c4ccccc4N3)CCCC2)c1	n
Cc1ccc(NS(=O)(=O)c2ccc3c(c2)c(=O)n(CCC(=O)N2CCCC2)c(=O)n3C)nc1	n
O=C1NCCCn2nc(C3CCN(S(=O)(=O)c4ccc5c(c4)CCC5)CC3)cc21	n
CC(C)OC(=O)CCCC=CCC1C(O)CC(O)C1CCC(O)CCc1ccccc1 (configuration not stated)	n
Cc1cc(C)cc(NC(=O)Nc2ccccc2OCc2cc(=O)n3cccc(C)c3n2)c1	n
O=[N+]([O-])c1ccc2c(c1)S(=O)(=O)C=C2	+!
O=S(=O)(c1ccccc1)N1CCCC1c1ccc(Cl)cc1 (configuration not stated)	n
O=S(=O)(c1ccc(Br)cc1)N1CCN(c2ccc(N3CCCC3)nn2)CC1	n
SMILES	Anaer choline gr
Cc1ccc(NC(=O)CCCC2=NS(=O)(=O)c3ccccc3N2)cc1F	+
CCc1cc(Cl)c(OC)c(C(=O)NC[C@@H]2CCCN2CC)c1O	+!
Cc1onc(-c2c(F)cccc2Cl)c1C(=O)N[C@@H]1C(=O)N2C(C(=O)O)C(C)(C)S[C@H]12 (some centres not stated)	n
CN=C1C=C2C(=NC=NC2=Nc2cccc(Br)c2)C=N1	n
CCc1ccc(NC(=O)Nc2c(-c3ccccc3)[nH]c3ccccc23)cc1	+
CCCCc1nnc2sc(-c3cnccn3)nn12	n
Cc1nc2ccc(C(=O)NC3CCCCC3)cc2nc1C	n
COC(=O)[C@@H](N)CSC/C=C(\C)CC/C=C(\C)CCC=C(C)C	n
Cc1ccc(S(=O)(=O)N2CCCC(c3nc(-c4ccc5c(c4)OCO5)no3)C2)cc1 (configuration not stated)	n
COc1ccc2[nH]c3c(c2c1)CCNC3c1cccc(O)c1 (configuration not stated)	n
O=c1[nH]cnc2c1ncn2C1O[C@H](CO)[C@@H](O)[C@H]1O (some centres not stated)	n
CCC(=O)Nc1nc2ccc(NC(=O)CCC3CCCC3)cc2s1	n
CO[C@@]12[C@H](COC(N)=O)C3=C(C(=O)C(C)=C(N)C3=O)N1C[C@@H]1N[C@@H]12	+!
CCCCC[C@H](O)/C=C/[C@H]1[C@H](O)CC(=O)[C@@H]1CCCCCCC(=O)O	n
Cc1cc(C)cc(NC(=O)Nc2ccc(Nc3cc(N(C)C)nc(C)n3)cc2)c1	n
COc1ccc(CSc2nc3ccncc3n2Cc2ccc(OC)cc2)cc1	n
COc1cc2c(C(=O)N3CCCCC3)c(C)n(-c3ccccc3)c2cc1Br	n
CC1CCn2c(nc3cc(C(=O)NC(C)C)ccc32)C1 (configuration not stated)	n
O=c1cc(-c2ccccc2)nc2n1CCN2CCCN1CCCC1	n

Screening data (PubChem)
